PI5P4K alpha inh: qHTS for Inhibitors of phosphatidylinositol 5-phosphate 4-kinase (PI5P4K); Phosphatidylinositol 5-phosphate 4-kinase type-2 alpha (Homo sapiens), P48426; PI5P4Kalpha enzyme, ADP-Glo luminescence, 60 min; active compounds read low; max response, %; 330,000 compounds, 1.2% hits; active = max response of -50% or lower; inconclusive = between -30% and -50%; inactive = -30% or higher; note: value at the top dose of about 77 µM
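ADP-Glo luminescence end-point after a 60 min room-temperature kinase reaction. PI5P4Kalpha and substrate in HEPES pH 7.4 buffer with EGTA, 0.1% CHAPS and 5% DMSO; ATP at 5 microM final.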
BAZ2B block: qHTS Assay for Inhibitors of BAZ2B; Bromodomain adjacent to zinc finger domain protein 2B (Homo sapiens), Q9UIF8; AlphaScreen BAZ2B-H3K14Ac peptide displacement; Potency, µM (series often up to 114 µM), usual class: inhibitors; 360,000 compounds, 4.4% hits; note: nearly all actives have a fitted effect of over 60% in size
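Protein-peptide AlphaScreen: BAZ2B 50 nM, b-H3K14Ac 50 nM, 1x PBS pH 7.4 + 0.01% Tween-20. Preincubation 30 min RT; cpd 30 min RT (top 110 uM); beads 20 min RT, light-protected.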
JMJD2A Tudor inh: qHTS Assay for Inhibitors of JMJD2A-Tudor Domain | Lysine-specific demethylase 4A (Homo sapiens), O75164 | AlphaScreen JMJD2A-Tudor / H3K4me3 peptide binding | Potency, µM (doses to about 114 µM), usual class: inhibitors | 390,000 compounds, 4.4% hits | AID 504339, 2011; note: nearly all actives have a fitted effect of over 50% in size
HP1b binding inh: HTS for Inhibitors of HP1-beta Chromodomain Interactions with Methylated Histone Tails | Potency, µM (top dose mostly 114 µM), usual class: inhibitors | Chromobox protein homolog 1 (Homo sapiens), P83916 | AID 540317, 2011 | 390,000 compounds, 0.56% hits | AlphaScreen HP1-beta / biotin-H3K9me3 peptide binding; note: nearly all actives have a fitted effect of over 70% in size
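Compound inhibition of the preformed complex between 50 nM HP1-beta and 50 nM biotinylated H3K9me3 peptide was read by AlphaScreen. Buffer was PBS pH 7.4 with 0.01% Tween-20. Incubations ran 30 min at room temperature, with 10 ug/mL donor/acceptor beads.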
L3MBTL1 block: qHTS Assay for the Inhibitors of L3MBTL1; AlphaScreen L3MBTL1–H3K9me1 peptide binding; Potency, µM (top dose mostly 57.1 µM), actives largely listed as inhibitors; 230,000 compounds, 0.66% hits; AID 485360, 2010; note: nearly all actives have a fitted effect of over 60% in size
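L3MBTL1 (50 nM) pre-complexed 30 min with biotinylated H3(1-15)K9me1 peptide (75 nM), then compounds added for 30 min at room temperature; AlphaScreen streptavidin donor/nickel chelate acceptor beads (10 ug/mL final) read after 30 min dark incubation.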
G9a block: qHTS Assay for Inhibitors of Histone Lysine Methyltransferase G9a; AID 504332, 2011; G9a H3K9 monomethylation, AlphaScreen, 2 h; 350,000 compounds, 8.8% hits; Histone-lysine N-methyltransferase EHMT2 (Homo sapiens), Q96KQ7; Potency, µM (doses to about 102 µM), actives largely listed as inhibitors; note: nearly all actives have a fitted effect of over 75% in size
Target sequence (Q96KQ7 913-1193 limits assumed): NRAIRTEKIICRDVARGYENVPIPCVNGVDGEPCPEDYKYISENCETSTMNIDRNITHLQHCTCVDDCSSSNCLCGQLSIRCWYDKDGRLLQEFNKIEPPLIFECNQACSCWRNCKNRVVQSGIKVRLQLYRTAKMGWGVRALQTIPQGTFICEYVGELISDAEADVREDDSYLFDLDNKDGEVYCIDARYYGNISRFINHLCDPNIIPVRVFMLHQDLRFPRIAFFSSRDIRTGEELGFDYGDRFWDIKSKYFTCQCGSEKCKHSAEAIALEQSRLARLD
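Quantitative HTS format: methyltransferase activity on a biotin-tagged H3K9 peptide is measured by AlphaScreen, using a rabbit anti-monomethyl-H3K9 antibody with streptavidin donor and anti-IgG acceptor beads. Final levels are 20 nM enzyme, 500 nM peptide, 20 uM SAM; 2 h RT.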
12-hLO cuvette: Cuvette-Based Assay for Inhibitors of 12-hLO (12-human lipoxygenase): 8HQ Series - Round 1. shares compounds with BAZ2B block. purified 12-hLO, cuvette UV 234 nm product formation. Potency, µM, actives largely listed as inhibitors. 35 compounds, 60% hits. AID 2163, 2009;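 active = compounds that slowed 12-hLO product formation enough to yield a measured IC50 potency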
JMJD2E inh-1: Inhibitors of Human Jumonji Domain Containing 2E (JMJD2E): 8HQs - Round 1 | shares compounds with BAZ2B block | JMJD2E demethylase, FDH-coupled NADH fluorescence | Potency, µM (titrated, usually from 57 µM), actives largely listed as inhibitors | 130 compounds, 89% hits | AID 493212, 2011
Target sequence (B2RXH2 1-337 limits assumed): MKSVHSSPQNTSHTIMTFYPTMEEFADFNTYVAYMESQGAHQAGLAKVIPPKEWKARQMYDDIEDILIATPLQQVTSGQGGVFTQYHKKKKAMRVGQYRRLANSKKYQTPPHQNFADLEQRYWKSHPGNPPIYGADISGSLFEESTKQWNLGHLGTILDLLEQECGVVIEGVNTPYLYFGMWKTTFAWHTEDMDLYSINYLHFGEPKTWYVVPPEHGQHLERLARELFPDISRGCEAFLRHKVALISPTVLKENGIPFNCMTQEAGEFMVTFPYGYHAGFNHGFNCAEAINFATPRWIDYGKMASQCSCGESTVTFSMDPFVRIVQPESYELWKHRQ
ME-1 prolif: qHTS Assay for Compounds Blocking the Interaction Between CBF-beta and RUNX1 for the Treatment of Acute Myeloid Leukemia: ME-1 cellular proliferation. shares compounds with BAZ2B block. ME-1 cell proliferation, ATP luminescence, 48 h. Potency, µM (doses to about 56.1 µM), actives largely listed as inhibitors. 140 compounds, 20% hits. AID 504370, 2011
JMJD2E inh-2: Confirmation qHTS Assay for Inhibitors of Human Jumonji Domain Containing 2E (JMJD2E). shares compounds with JMJD2A Tudor inh. Recombinant JMJD2E, FDH-coupled NADH fluorescence (FDH is formaldehyde dehydrogenase). Potency, µM (highest dose often 56.8 µM), hits mostly inhibitors. 140 compounds, 93% hits
FDH counter: Counterscreen for JMJD2E Inhibitors: qHTS Assay for Inhibitors of Formaldehyde Dehydrogenase (FDH). shares compounds with JMJD2A Tudor inh. FDH enzyme assay, NADH fluorescence kinetic. Potency, µM (titrated, usually from 56.7 µM), usual class: inhibitors. 140 compounds, 10% hits. AID 2680, 2010
JMJD2E MALDI inh: MALDI-TOF-MS Assay for Inhibitors of Human Jumonji Domain Containing 2E (JMJD2E); 45 compounds, 90% hits; recombinant JMJD2E demethylation, MALDI-TOF-MS; Potency, µM, usual class: inhibitors; AID 2688, 2010; shares compounds with JMJD2A Tudor inh;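 active = compounds whose IC50 for blocking JMJD2E demethylation is below 100 µM; inconclusive = dose dependent effect but IC50 above 100 µM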
A number is an active result; n = inactive; u = inconclusive; x = no result shown; [ ] = another dose, or the depositor's remark. Rows were chosen to be rich in hits. Some 11% of all compounds tested hit in one or more screens of this group. Unless noted, calls come from the whole dose curve; as a rule, active = well fitted curve in the direction sought with a large enough effect; inconclusive = small, poorly fitted or top-dose-only effect, or another doubt; inactive = no such curve, though single readings can be large; an effect the other way counts as inactive or inconclusive.

SMILES	PI5P4K alpha inh	BAZ2B block	JMJD2A Tudor inh	HP1b binding inh	L3MBTL1 block	G9a block	ME-1 prolif	others
COc1ccc(N2CC(NC(=O)c3ccc(OC(C)C)cc3)CC2=O)cc1 (centres undefined)	x	n	n	n	x	n	x
O=c1c(-c2cc(O)c(O)c(O)c2)coc2cc(O)c(O)c(O)c12	x	x	x	x	x	n[2.33 µM]	n
O=[N+]([O-])c1c(C(Cl)Cl)nn(-c2ccccc2)c1N1CCCC1	x	12.6µM	25.1µM	u	u	u	n
O=C(CCCCCn1c(=O)[nH]c2ccsc2c1=O)NCc1ccccc1	x	n	n	n	x	n	x
CCC(=O)NC(c1cc(Cl)c2cccnc2c1O)c1cccn1C (centres undefined)	x	x	u	x	x	x	x	12-hLO cuvette=3.8µM;JMJD2E inh-1=n
Oc1csc(Cc2nc(-c3ccccc3F)cs2)n1	n	n	n	n	u	u	n
c1cnc2c(c1)ccc1cccnc12	n	1.58µM	7.94µM	n	3.16µM	12.6µM	8.91µM
Oc1cccc(O)c1O	x	x	x	x	x	3.55µM	n
S=C(NCc1ccco1)N1CCOCC1	n	n	n	n	n	n	n
Cc1ccc(CCNC(=O)NCc2noc3ccc(C)cc23)cc1	x	n	n	n	x	n	x
CC(=O)NC(c1ccco1)c1cc(Cl)c2ccc(N(C)C)nc2c1O (centres undefined)	x	50.1µM	x	x	n	u	x	12-hLO cuvette=n;JMJD2E inh-1=20.4µM
O=C(CSc1ccc(-c2ccccn2)nn1)NCc1ccccc1	n	17.8µM	u	n	x	n	n
Cc1ccc(NC(=O)CSCn2nnc3c(=O)[nH]c(Cc4ccc(F)cc4)nc32)c(C)c1	x	n	n	n	x	n	x
COCc1cc(C)nc2sc3c(c12)NC(c1ccc(O)cc1)N(c1ccc(OC)cc1)C3=O (centres undefined)	x	n	n	n	x	n	x
COc1ccc(C2c3c(ncn(Cc4ccco4)c3=N)Oc3ccc4ccccc4c32)cc1 (centres undefined)	n	u	u	u	n	u	x
CC(=O)NC(c1ccco1)c1cc(Cl)c2cccnc2c1O (centres undefined)	x	31.6µM	x	x	n	n[12.7 µM]	x	12-hLO cuvette=3µM;JMJD2E inh-1=32.4µM
Cc1ccc(C(=O)NCc2ccco2)cc1Br	x	n	n	n	x	u	x
COc1ccc(-c2[nH]c3ccccc3c2SCCNC(=O)c2ccc(S(=O)(=O)N(C)C)cc2)cc1	x	n	n	n	x	n	x
CC(=O)NC(c1ccco1)c1cc(Br)c2cccnc2c1O (centres undefined)	x	28.2µM	x	x	u	n[12.7 µM]	x	12-hLO cuvette=2µM;JMJD2E inh-1=28.9µM
COc1ccc(NC(=O)C(OC)c2ccccc2)cc1Cl (centres undefined)	n	n	n	n	n	n	x
COc1ccc(C2(CNC(=O)C(=O)Nc3ccc(C)c(Cl)c3)CCCC2)cc1OC	x	n	n	n	x	n	x
CCC(=O)NC(c1ccco1)c1cc(Cl)c2cccnc2c1OC (centres undefined)	x	n	n	n	n	n[12.7 µM]	x	12-hLO cuvette=n;JMJD2E inh-1=32.4µM
COC(=O)c1cc2sc(Cl)cc2n1Cc1nc(-c2ccccc2C)oc1C	x	n	n	n	x	n	x
CC(c1ccccc1)N1C(=O)c2cccnc2C1=O (centres undefined)	n	u	n	n	n	n	x
O=C(O)C1=CC(=C(c2ccc(O)c(C(=O)O)c2)c2ccc(O)c(C(=O)O)c2)C=CC1=O	x	1.12µM	x	x	u	1.12µM	n
SMILES	PI5P4K alpha inh	BAZ2B block	JMJD2A Tudor inh	HP1b binding inh	L3MBTL1 block	G9a block	ME-1 prolif	others
Nc1nc(-c2ccccc2)c(N=Nc2cccc3ccccc23)s1	n	8.91µM	11.2µM	u	17.8µM	10µM	n
NCCC(O)C(=O)NC1C[C@@H](N)[C@H](O[C@@H]2OC(CN)C(O)C(O)C2O)C(O)[C@H]1O[C@H]1OC(CO)C(O)C(N)C1O (some centres undefined)	x	x	x	x	x	n[2.33 µM]	x
CNCc1cn2cc(Cl)ccc2n1	n	n	n	n	n	n	x
Nc1nc(-c2ccccc2)c(N=Nc2ccccc2Cl)s1	n	10µM	12.6µM	17.8µM	28.2µM	10µM	n
Cc1cc([N+](=O)[O-])cc2c1NCC1CC=CC21 (centres undefined)	n	u	n	n	n	u	x
Oc1ccc(Oc2ccccc2F)c2cccnc12	x	x	50.1µM	x	x	x	x	JMJD2E inh-1=8.91µM;JMJD2E inh-2=12.9µM;FDH counter=n;JMJD2E MALDI inh=16.8

Source: PubChem
